From PubChem BioAssay (NCI)
About 83,000 compounds went through this panel and 20% of them were active in at least one assay; those are over-represented in the sample as a whole.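 Assay: single dose, 48 h. Readout: percent growth (0 = no net growth; negative = cell death). Active: <10.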 Values without a mark were called inactive. Activity calls are given as the source filed them.

Experiments:
Assay in all cases: NCI-60 one-dose screen, 48 h (100 = growth as untreated, 0 = no growth, -100 = all killed)
Settings in all cases: 10 µM unless noted
NCI-H23 lung = system: NCI-H23 lung
NCI-H226 lung = system: NCI-H226 lung
NCI-H322M lung = system: NCI-H322M lung
HOP-62 NSCLC = system: HOP-62 NSCLC
NCI-H460 lung = system: NCI-H460 lung
NCI-H522 lung = system: NCI-H522 lung
A549/ATCC NSCLC = system: A549/ATCC NSCLC
786-0 renal = system: 786-0 renal
COLO 205 colon = system: COLO 205 colon
DU-145 prostate = system: DU-145 prostate
K-562 leukemia = system: K-562 leukemia
MALME-3M melanoma = system: MALME-3M melanoma
RXF 393 renal = system: RXF 393 renal
SF-268 CNS = system: SF-268 CNS
SF-295 CNS = system: SF-295 CNS
SF-539 CNS = system: SF-539 CNS
UACC-257 melanoma = system: UACC-257 melanoma
M14 melanoma = system: M14 melanoma
MDA-MB-231 breast = system: MDA-MB-231 breast
HOP-92 NSCLC = system: HOP-92 NSCLC

SMILES | growth (NCI-H23 lung) | growth (NCI-H226 lung) | growth (NCI-H322M lung) | growth (HOP-62 NSCLC) | growth (NCI-H460 lung) | growth (NCI-H522 lung) | growth (A549/ATCC NSCLC) | growth (786-0 renal) | growth (COLO 205 colon) | growth (DU-145 prostate) | growth (K-562 leukemia) | growth (MALME-3M melanoma) | growth (RXF 393 renal) | growth (SF-268 CNS) | growth (SF-295 CNS) | growth (SF-539 CNS) | growth (UACC-257 melanoma) | growth (M14 melanoma) | growth (MDA-MB-231 breast) | growth (HOP-92 NSCLC)
O=C(/C=C/c1ccc(-c2ccccc2)cc1)c1nc2ccccc2n1Cc1ccc(F)cc1 | 47.5% | -13.9% (active) | 64.5% | 36.1% | 36.5% | 64.1% | 61.9% | 30.7% | 48.9% | 54.4% | 21.7% | 0% (active) | 13.6% | 62.4% | 40.4% | -15.9% (active) | 49.5% | 39.6% |  | 
COc1ccc(/C=C/c2n(Cc3ccc4ccccc4c3)c3ccccc3[n+]2Cc2ccc3ccccc3c2)cc1 | -92.2% (active) | -45% (active) | -96.2% (active) | -76.4% (active) | -85.6% (active) | -91% (active) | -88.5% (active) | -85.7% (active) | -86.8% (active) | -93.1% (active) | 1.11% (active) | -85.7% (active) | -74.7% (active) | -80.5% (active) | -95.8% (active) | -95.5% (active) | -91.7% (active) | -88.3% (active) | -86.5% (active) | 
Cc1cc(C)cc(C(=O)Nc2cccc(-c3cn(-c4ccc(S(N)(=O)=O)cc4)nn3)c2)c1 | 0.645% (active) | 15.9% | 68.5% | -18.3% (active) | 41.4% | 61.7% | 62.2% | -66.3% (active) | 141% | 72.1% | 19.1% | 20.4% | -26.1% (active) | 16.6% | -36.6% (active) | -84.3% (active) | 76.2% | 73.4% |  | 
COC(=O)C[C@](O)(CCCC(C)(C)O)C(=O)O[C@H]1C(OC)=C[C@@]23CCCN2CCc2cc4c(cc2[C@@H]13)OCO4 | -53.9% (active) | -21.4% (active) | -3.53% (active) | 14.3% | -3.74% (active) | -68.7% (active) | -18.5% (active) | -14.4% (active) | -42.3% (active) | -11.7% (active) | 4.68% (active) | -43.8% (active) | -31.8% (active) | -6.53% (active) | -22.8% (active) | -50.8% (active) | -28.2% (active) | -71.4% (active) | -20.4% (active) | 
Cc1ncsc1-c1ccc(CNC(=O)[C@@H]2C[C@@H](O)CN2C(=O)[C@@H](NC(=O)C2(F)CC2)C(C)(C)C)c(OCCOCCOCCOCCOc2nc(Nc3cc(S(C)(=O)=O)ccc3N[C@@H](c3cccc4c3OC(F)(F)O4)c3ncccc3Cl)nc(N3CCNCC3)n2)c1 | 85.3% | 71.5% | 82.3% | 90.6% | 87.3% | 100% | 103% | 97.7% | 89.8% | 69% | 23.1% | 41.4% | 65.3% | 65.7% | 101% | 70.1% | 94.4% | 97.5% |  | 
CC1CCCCN1CCCNC(=O)N/C(N)=N/c1nc2ccccc2s1 (stereo unspecified) | 58.8% | 48.5% | 77% | 59.6% | 42.2% | 72.2% | 47.3% | 29.5% | -58.6% (active) | 72.1% | -27.6% (active) | -93.2% (active) | 5.45% (active) | 49.7% | 15.3% | -60.9% (active) | -86.8% (active) | -85.2% (active) |  | 
COc1cc(-c2ccc(/C=N/NC(=O)c3[nH]c4ccc(Br)cc4c3-c3ccccc3)s2)cc(OC)c1OC | 68.2% | 54.4% | 90.2% | 74.2% | 75.7% | 83.2% | 77.1% | 58.3% | 108% | 86.4% | 89.6% | 86.7% | 82.4% | 67.8% | 49.6% | 6.55% (active) | 100% | 82.5% |  | 
CC1=C(C(=O)c2ccccc2)C(c2cccc(Cl)c2Cl)n2c(nc3ccccc32)N1 (stereo unspecified) | 63% | 7.18% (active) | 72% | 14.9% | 60.9% | 49.9% | 53.4% | 37.9% | 82.3% | 58.1% | 61.4% | 57.9% | 42.8% | 43.6% | 63.3% | 16.6% | 76.2% | 81.8% |  | 
Cc1ccc(/C=C/c2n(Cc3ccc4ccccc4c3)c3ccccc3[n+]2Cc2ccc3ccccc3c2)cc1 | -92.4% (active) | -27.4% (active) | -98.4% (active) | -58.2% (active) | -77.4% (active) | -82.5% (active) | -53.4% (active) | -51.6% (active) | -64.8% (active) | -90.1% (active) | -25.6% (active) | -90.2% (active) |  | -65.1% (active) | -98.5% (active) | -96.5% (active) | -71.5% (active) | -74.1% (active) | -47.3% (active) | 
Cc1c(C(=O)NNC(=O)Nc2ccc(Cl)cc2)nnn1-c1ccc(Br)cc1 | 102% | 103% | 90.3% | 97.1% | 107% | 96.4% | 96.9% | 96.7% | 107% | 99.5% | 92.2% | 90.7% | 90.5% | 103% | 98.8% | 102% | 99% | 101% |  | 
CCN(CC)C(=O)N/C(N)=N/c1nc2ccccc2s1 | 34.5% | 39.4% | 81.4% | 68.9% | 67% | 51.2% | 62.9% | 63.2% | 86.4% | 48.8% | 30.3% | 56.8% | 58.5% | 72.6% | 32.5% | 69.7% | 40.5% | 71.9% |  | 
COCOc1cc2oc(C(=O)N[C@@H](Cc3ccccc3)C(O)C(=O)NCc3ccccc3)c(C)c(=O)c2cc1OCOC (stereo partly specified) | 59.2% | -11.8% (active) | 97.7% | 71.9% | 9.45% (active) | 86.9% | 58.9% | 14.5% | 109% | 52.8% | 90.4% | 22.3% | -23.7% (active) | 65.8% | 89% | 24.7% | 61.1% | 82.9% | 20.7% | 
CCCCCCn1c(O)c(N=Nc2nc(-c3cc4ccccc4oc3=O)cs2)c2ccccc21 | -20.9% (active) | 67.8% | 53.1% | 39.9% | 5.99% (active) | -21.8% (active) | -16.6% (active) | -64.8% (active) | 4.61% (active) | 10.1% | 29.8% | -72.1% (active) |  | 11% | 47.8% | 56.1% | 46.3% | -4.72% (active) | -65.6% (active) | 
COc1cc(C2CC(c3cc(OC)c(OC)c(OC)c3)=NN2C(C)=O)ccc1OCc1ccccc1 (stereo unspecified) | 47.2% | 28% | 59.8% | 70.2% |  | 26.8% | 31.8% | 34% | 10.9% | 40.4% | 18.6% | 43.1% | 31.4% | 47.8% | 24.6% | 51.7% | 48.8% | 36.9% | 64% | -4.8% (active)
CSc1ccc(NC(=O)c2ccc3nn(/C(C#N)=C/c4ccccn4)nc3c2)cc1 | -90.9% (active) | -90.5% (active) | -54.5% (active) | -70.3% (active) | -64.5% (active) | -84.6% (active) | -71.8% (active) | -84.7% (active) | -79% (active) | -100% (active) | -13.4% (active) | -89.4% (active) | -94.9% (active) | -40% (active) | -95.7% (active) | -95% (active) | -89.3% (active) | -86% (active) |  | 
COc1ccc(-c2nc3ccc(C(=O)NN4C(=O)c5ccc([N+](=O)[O-])cc5C4=O)cc3[nH]2)cc1 | 98% | 79.9% | 96.1% | 91.8% |  | 88.6% | 93% | 87.7% | 105% | 109% | 102% | 87.9% | 68.4% | 105% | 88.2% | 91.1% | 94.2% | 93.7% | 90.1% | 81%
O=c1oc2ccccc2cc1-c1csc(N=Nc2c(O)[nH]c3ccc(Cl)cc23)n1 | 98.7% | 98.3% | 114% | 101% | 109% | 98.7% | 102% | 86.3% | 136% | 98% | 104% | 96.2% |  | 82.1% | 87.9% | 94.2% | 104% | 109% | 113% | 
